The record followed here is PubChem BioAssay (Tox21).

“And” between values parts separate entries of the source, which are not always exact repeats. Equal values may be shown once. The source made the active and inactive calls. Unless noted, calls follow the shape of the dose curve; as a rule, active = well fitted curve in the direction sought with a large enough effect in the repeat runs; inconclusive = weak or mixed curves; inactive = no such curve, though single readings can be large; an effect the other way counts as inactive or inconclusive.

The nature of test [1]: qHTS assay to identify small molecule antagonists of the estrogen receptor alpha (ER-alpha) signaling pathway - cell viability counter screen (AID 743074; calls by dose curve;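 also: HEK293 cells carrying ER-alpha-UAS-bla reporter stimulated with 17beta-estradiol; nearly all actives have a fitted effect of over 45% in size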; also: potency is read from the fitted curve at half-maximal effect). The conditions noted are these: ERalpha-bla HEK293 viability, CellTiter-Glo luminescence, 18 h; series mostly up to 69.4 µM. For orientation: qHTS replaces the single test concentration by a dilution series.
Test [2] addresses Estrogen receptor (Homo sapiens) (UniProt P03372). Put plainly: qHTS assay to identify small molecule agonists of the estrogen receptor alpha (ER-alpha) signaling pathway (AID 743075; calls by dose curve; also: potency is read from the fitted curve at half-maximal effect). The conditions noted are these: HEK293 ER-alpha-UAS-bla, beta-lactamase FRET ratio, 18 h; series mostly up to 70.1 µM.
For test [3] the target is unchanged. Put plainly: qHTS assay to identify small molecule agonists of the estrogen receptor alpha (ER-alpha) signaling pathway using the BG1 cell line (AID 743079). Also: nearly all actives have a fitted effect of over 20% in size. Also: potency is read from the fitted curve at half-maximal effect. The conditions noted are these: BG1Luc4E2 cells, ERE-luciferase agonist, 22 h; activation: at 70.3 µM (top of the series).
Test [4] can be described thus: qHTS assay to identify small molecule antagonists of the estrogen receptor alpha (ER-alpha) signaling pathway using the BG1 cell line (AID 743080; calls by dose curve;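 also: BG1 cells stimulated with 17beta-estradiol alongside compound; nearly all actives have a fitted effect of over 25% in size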). The conditions noted are these: BG1Luc4E2 ERE-luciferase antagonist mode, luminescence; series mostly up to 70.3 µM. An outline of the steps: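 Seeding, 24 h rest, compound transfer from DMSO, 17beta-estradiol addition, 21.5 h incubation, CellTiter-Fluor (30 min, 37 C), then ONE-Glo (30 min, room temperature): this sequence was run on BG1-Luc-4E2 reporter cells.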

A short description of test [5]: qHTS assay to identify small molecule antagonists of the estrogen receptor alpha (ER-alpha) signaling pathway using the BG1 cell line - cell viability counter screen (AID 743081).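 Also: compound given together with 17beta-estradiol as the ER stimulus; nearly all actives have a fitted effect of over 45% in size.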 Also: potency is read from the fitted curve at half-maximal effect. The conditions noted are these: BG1Luc4E2 viability, CellTiter-Fluor, 22 h; series mostly up to 70.3 µM.
For a further test, the target named is Aromatase (Homo sapiens) (UniProt P11511). Put plainly: qHTS assay to identify aromatase inhibitors (AID 743083). Also: nearly all actives have a fitted effect of over 55% in size. Also: potency is read from the fitted curve at half-maximal effect. The conditions noted are these: MCF-7 aro ERE, testosterone-driven ERE luciferase, 24 h; series mostly up to 70.3 µM.
Chain of Aromatase (Homo sapiens) (P11511 whole entry, looked up): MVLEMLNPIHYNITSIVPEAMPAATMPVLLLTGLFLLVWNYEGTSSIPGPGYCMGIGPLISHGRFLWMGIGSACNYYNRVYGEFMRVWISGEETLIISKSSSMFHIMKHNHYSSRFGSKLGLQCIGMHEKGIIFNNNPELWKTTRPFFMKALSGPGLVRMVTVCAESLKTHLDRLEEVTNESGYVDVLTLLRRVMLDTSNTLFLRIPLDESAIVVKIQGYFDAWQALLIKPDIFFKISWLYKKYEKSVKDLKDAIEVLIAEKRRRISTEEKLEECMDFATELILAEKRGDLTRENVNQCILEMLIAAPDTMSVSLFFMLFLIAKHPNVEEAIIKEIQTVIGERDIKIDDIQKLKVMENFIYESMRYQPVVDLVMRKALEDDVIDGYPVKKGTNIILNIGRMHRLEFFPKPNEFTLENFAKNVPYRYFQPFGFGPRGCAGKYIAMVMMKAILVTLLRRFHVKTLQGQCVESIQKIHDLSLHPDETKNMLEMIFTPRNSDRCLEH
In test [6] the target is Estrogen receptor (Homo sapiens) (UniProt P03372). In words: qHTS assay to identify small molecule antagonists of the estrogen receptor alpha (ER-alpha) signaling pathway (AID 743069; active = well fitted curve in the direction sought with a large enough effect in the signal ratio in the repeat runs, not every such curve was filed as active; inconclusive = weak or mixed curves, or effect the other way; inactive = no such curve, though single readings can be large or run the other way; the % refers to the signal ratio; also: potency is read from the fitted curve at half-maximal effect). The conditions noted are these: HEK293 ER-alpha-UAS-bla, beta-lactamase ratio, antagonist mode; series mostly up to 69.4 µM. An outline of the steps: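 HEK293 ER-alpha-UAS-bla GripTite cells, held overnight in 2% charcoal-stripped FBS, 5,000 cells/well, preincubated 4 h, then compound plus 17beta-estradiol for 18 h at 37C. Beta-lactamase read by LiveBLAzer B/G FRET substrate, 2 h at room temperature.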
Chain of Estrogen receptor (Homo sapiens) (P03372 whole entry, looked up): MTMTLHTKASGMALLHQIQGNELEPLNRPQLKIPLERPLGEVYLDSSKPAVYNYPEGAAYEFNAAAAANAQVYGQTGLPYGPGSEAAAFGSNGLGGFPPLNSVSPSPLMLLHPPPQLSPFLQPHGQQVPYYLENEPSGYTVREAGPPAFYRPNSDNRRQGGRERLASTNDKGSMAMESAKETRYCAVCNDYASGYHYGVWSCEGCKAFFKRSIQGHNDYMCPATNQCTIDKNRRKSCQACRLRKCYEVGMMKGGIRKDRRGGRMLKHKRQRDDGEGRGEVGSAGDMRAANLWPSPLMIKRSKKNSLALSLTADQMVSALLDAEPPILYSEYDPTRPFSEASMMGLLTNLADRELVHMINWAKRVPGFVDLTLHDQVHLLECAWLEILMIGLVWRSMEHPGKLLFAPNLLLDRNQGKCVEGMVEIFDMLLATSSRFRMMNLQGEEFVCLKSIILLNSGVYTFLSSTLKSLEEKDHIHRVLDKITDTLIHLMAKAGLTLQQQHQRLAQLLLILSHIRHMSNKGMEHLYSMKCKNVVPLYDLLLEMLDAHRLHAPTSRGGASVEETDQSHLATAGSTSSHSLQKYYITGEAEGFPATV
% is scaled to controls: 0 for no effect and ±100 for the full control effect.

As for `COC(F)(F)C(Cl)Cl`, the Potency entry (in test [1]; in test [2]; in test [3]; in test [4]; in test [5]; with Aromatase (Homo sapiens)) was “inactive” throughout.
Consider `CO[C@H]1C[C@H](O[C@@H]2/C(C)=C/C[C@@H]3C[C@@H](C[C@]4(CC[C@H](C)[C@@H](C5CCCCC5)O4)O3)OC(=O)[C@@H]3C=C(C)/C(=N/O)[C@H]4OC/C(=C\C=C\[C@@H]2C)[C@]43O)O[C@@H](C)[C@@H]1O`, for which the Potency result (in test [1]; in test [5]; in the test with Aromatase (Homo sapiens)) was “inactive” each time.
As for `COC(=O)C1=C(C#N)NC(C)=C(C(=O)OC(C)C)C1c1cccc([N+](=O)[O-])c1` (stereo not given), the Potency entry in test [1], in test [2], in test [3], in test [4] and in test [5] was “inactive” each time. In addition, the Potency in the test with Aromatase (Homo sapiens) was 29.8 µM (active).
Regarding `C[N+]1(C)CCN(CC(O)(c2ccccc2)C2CCCCC2)CC1` (stereo not given), the Potency result (in test [1]; in test [5]; in the test with Aromatase (Homo sapiens)) was “inactive” each time.
Consider `Cc1ccccc1OCC(O)CNCCOc1ccc(C(N)=O)cc1` (stereo not given), for which the Potency entry (in test [1]; in test [5]; with Aromatase (Homo sapiens)) was “inactive” in each case.
Turning to `CC1(C)S[C@@H]2[C@H](NC(=O)C(N)c3ccccc3)C(=O)N2[C@H]1C(=O)OC1OC(=O)c2ccccc21` (stereo not given in full), the Potency result (in test [1]; in test [5]; with Aromatase (Homo sapiens)) was “inactive” each time.
Consider `N[C@@H](C(=O)N[C@@H]1C(=O)N2C(C(=O)O)=C(CSc3cn[nH]n3)CS[C@H]12)c1ccc(O)cc1`, for which the Potency result (in test [1]; in test [5]; in the test with Aromatase (Homo sapiens)) was “inactive” in each case.
With `CC(O)[C@@H]1NC(=O)[C@H](CCCCN)NC(=O)[C@@H](Cc2c[nH]c3ccccc23)NC(=O)[C@H](Cc2ccccc2)NC(=O)[C@@H](NC(=O)[C@H](N)Cc2ccccc2)CSSC[C@@H](C(=O)N[C@H](CO)[C@@H](C)O)NC1=O` (stereo not given in full), the Potency entry (in test [1]; in test [2]; in test [4]; in test [5]; with Aromatase (Homo sapiens)) was “inactive” in each case.
For `Cc1cc(C(=O)NNCc2ccccc2)no1`, the Potency entry (in test [6]; in test [1]; in test [2]; in test [5]; in the test with Aromatase (Homo sapiens)) was “inactive” each time. Also, the Potency in test [3] was 5.07 µM (active).
As for `C=C[C@]1(C)C[C@@H](OC(=O)CO)[C@]2(C)[C@H](C)CC[C@]3(CCC(=O)[C@H]32)[C@@H](C)[C@@H]1O`, the Potency entry (in test [6]; in test [2]; in test [3]; in test [4]; with Aromatase (Homo sapiens)) was “inactive” each time.
For `Nc1ncnc2c1ncn2[C@@H]1O[C@H](COP(=O)(O)OP(=O)(O)OP(=O)(O)O)[C@@H](O)[C@H]1O`, in test [1], the Potency was 6.01 µM (active). Further, the Potency entry (in test [2]; in test [3]; in test [5]; with Aromatase (Homo sapiens)) was “inactive” each time.
Turning to `CCNC(=O)[C@@H]1CCCN1C(=O)[C@H](CCCN=C(N)N)NC(=O)[C@H](CC(C)C)NC(=O)[C@@H](CC(C)C)NC(=O)[C@H](Cc1ccc(O)cc1)NC(=O)[C@H](CO)NC(=O)[C@H](Cc1c[nH]c2ccccc12)NC(=O)[C@H](Cc1cnc[nH]1)NC(=O)[C@@H]1CCC(=O)N1`, the Potency entry (in test [1]; in test [4]; with Aromatase (Homo sapiens)) was “inactive” throughout.
`CC[C@H](C)[C@H]1O[C@]2(CC[C@@H]1C)C[C@@H]1C[C@@H](C/C=C(\C)[C@@H](O[C@H]3C[C@H](OC)[C@@H](O[C@H]4C[C@H](OC)[C@@H](O)[C@H](C)O4)[C@H](C)O3)[C@@H](C)/C=C/C=C3\CO[C@@H]4[C@H](O)C(C)=C[C@@H](C(=O)O1)[C@]34O)O2`: the Potency in test [6] was 7.56 µM [inconclusive] (active); in test [1], 19 µM (active). The Potency entry in the test with Aromatase (Homo sapiens) is “inactive”.
As for `CCCCC(=O)O[C@H]1CC[C@H]2[C@@H]3CCc4cc(O)ccc4[C@H]3CC[C@]12C`, the Potency entry (in test [1]; in test [4]; in test [5]; with Aromatase (Homo sapiens)) was “inactive” throughout. In addition, the Potency in test [2] was 0.0006 µM [inconclusive] (active). In addition, the activation in test [3] is 61.2% (active).
`CCOC(=O)CN[C@@H](C(=O)N1CC[C@H]1C(=O)NCc1ccc(/C(N)=N/O)cc1)C1CCCCC1`: the Potency entry (in test [1]; in test [2]; in test [3]; in test [4]; in test [5]; with Aromatase (Homo sapiens)) was “inactive” each time.
In the case of `CNc1cc(OC)c(C(=O)N[C@H]2CCN(Cc3ccccc3)[C@H]2C)cc1Cl`, the Potency result (in test [6]; in test [1]; in test [2]; in test [3]; with Aromatase (Homo sapiens)) was “inactive” throughout.
Take `COc1ccc2c(=O)c(C)c(-c3ccccc3)oc2c1CN(C)C`: the Potency result in test [1] and in test [5] was “inactive” each time.
For `Nc1c(Br)cc(Br)cc1CNC1CCC(O)CC1` (stereo not given), the Potency entry (in test [1]; in test [2]; in test [3]; in test [4]; in test [5]; in the test with Aromatase (Homo sapiens)) was “inactive” in each case.
In the case of `CC[C@@]1(O)C[C@H](O[C@H]2C[C@H](N(C)C)[C@H](O[C@H]3C[C@H](O)[C@H](O[C@H]4CCC(=O)[C@H](C)O4)[C@H](C)O3)[C@H](C)O2)c2c(cc3c(c2O)C(=O)c2c(O)cccc2C3=O)[C@H]1C(=O)OC`, the Potency in test [6] is 6.01 µM [inconclusive] (active); in test [3], 2.98 µM (active); with Aromatase (Homo sapiens) it was 2.66 µM (active). In addition, the Potency result in test [1] is “inactive”.
As for `CCOC(=O)c1cc(-c2ccccc2)nc2ccc(C)cc12`, the Potency result (in test [1]; in test [2]; in test [3]; in test [4]; in test [5]; with Aromatase (Homo sapiens)) was “inactive” in each case.
For the compound `CC(C)CN(C[C@@H](O)[C@H](Cc1ccccc1)NC(=O)O[C@@H]1CCOC1)S(=O)(=O)c1ccc(N)cc1`, the Potency entry (in test [1]; in test [2]; in test [5]; with Aromatase (Homo sapiens)) was “inactive” throughout.
Turning to `OCC(S)CS` (stereo not given), the Potency entry (in test [1]; in test [2]; in test [3]; in test [5]; with Aromatase (Homo sapiens)) was “inactive” throughout.
As to `CCC(=O)O[C@@H]1CC(=O)O[C@H](C)C/C=C/C=C/[C@H](O)[C@H](C)C[C@H](CC=O)[C@H](O[C@@H]2O[C@H](C)[C@@H](O[C@H]3C[C@@](C)(O)[C@@H](OC(=O)CC)[C@H](C)O3)[C@H](N(C)C)[C@H]2O)[C@H]1OC`, the Potency result (in test [1]; in test [5]; in the test with Aromatase (Homo sapiens)) was “inactive” each time.
As to `C#C[C@]1(O)CC[C@H]2[C@@H]3CCC4=C(CCC(=O)C4)[C@H]3CC[C@@]21C`, the Potency result (in test [1]; in test [5]; in the test with Aromatase (Homo sapiens)) was “inactive” each time.
Consider `CN(CC(=O)N1CCOCC1)Cc1c(Cl)cccc1NC(=O)c1ccccc1`, for which the Potency entry in test [1], in test [2], in test [3], in test [4] and in test [5] was “inactive” each time.
With `CCN(CC)Cc1cc(Nc2ccnc3cc(Cl)ccc23)ccc1O`, the Potency result (in test [1]; with Aromatase (Homo sapiens)) was “inactive” throughout.
Consider `CCOC(=O)C1=C(COCCN)NC(C)=C(C(=O)OC)C1c1ccccc1Cl` (stereo not given), for which the Potency entry in test [1] and in test [5] was “inactive” throughout. For the same compound, the Potency with Aromatase (Homo sapiens) was 29.8 µM (active) and 9.44 µM (active).
Turning to `CO[C@H]1C[C@H](O[C@H]2[C@H](C)[C@@H](O[C@@H]3O[C@H](C)C[C@H](N(C)C)[C@H]3OC(C)=O)[C@@H](C)C[C@]3(CO3)C(=O)[C@H](C)[C@@H](OC(C)=O)[C@@H](C)[C@@H](C)OC(=O)[C@@H]2C)O[C@@H](C)[C@@H]1OC(C)=O`, the Potency entry (in test [1]; in test [5]; with Aromatase (Homo sapiens)) was “inactive” in each case.
Turning to `CO[C@@H]1[C@@H](O[C@@H]2O[C@H](C)[C@@H](O[C@H]3C[C@@](C)(O)[C@@H](O)[C@H](C)O3)[C@H](N(C)C)[C@H]2O)[C@@H](CC=O)C[C@@H](C)[C@@H](O[C@@H]2CC[C@H](N(C)C)[C@@H](C)O2)/C=C/C=C/C[C@@H](C)OC(=O)C[C@H]1O`, the Potency result (in test [1]; in test [2]; in test [3]; in test [4]; in test [5]; in the test with Aromatase (Homo sapiens)) was “inactive” each time.
Consider `CC(C)(C)C(=O)OCOC(=O)[C@@H]1N2C(=O)[C@@H](N=CN3CCCCCC3)[C@H]2SC1(C)C`, for which the Potency entry (in test [6]; in test [1]; in test [2]; in test [3]; in the test with Aromatase (Homo sapiens)) was “inactive” throughout.
As to `CCC(=O)OCC(=O)[C@@]1(OC(=O)CC)[C@@H](C)C[C@H]2[C@@H]3CCC4=CC(=O)C=C[C@]4(C)[C@@]3(F)[C@@H](O)C[C@@]21C`, in test [1], the Potency entry was “inactive”. The Potency in test [2] was 23.9 µM [fluorescent] (active); in the test with Aromatase (Homo sapiens) it was 3.76 µM (active).
For the compound `CCC(=O)OCC(=O)[C@@]1(OC(=O)CC)[C@H](C)C[C@H]2[C@@H]3CCC4=CC(=O)C=C[C@]4(C)[C@@]3(F)[C@@H](O)C[C@@]21C`, the Potency entry (in test [1]; in test [3]; in test [5]; in the test with Aromatase (Homo sapiens)) was “inactive” in each case.
On to `COc1ccc(C(=O)Nc2ccccc2CCC2CCCCN2C)cc1` (stereo not given), for which the Potency entry (in test [6]; in test [2]; in test [4]; in the test with Aromatase (Homo sapiens)) was “inactive” each time. In addition, the Potency in test [5] was 2.98 µM (active).
In the case of `CO[C@H]1C=CO[C@@]2(C)Oc3c(C)c(O)c4c(O)c(c(/C=N/N5CCN(C6CCCC6)CC5)c(O)c4c3C2=O)NC(=O)/C(C)=C\C=C[C@H](C)[C@H](O)[C@@H](C)[C@@H](O)[C@@H](C)[C@H](OC(C)=O)[C@@H]1C`, the Potency in test [6] is 19 µM [inconclusive] (active); in test [5] it was 26.6 µM (active); in the test with Aromatase (Homo sapiens), 33.5 µM (active). Also, the Potency entry in test [1] and in test [2] was “inactive” each time.
With `CC1(C)S[C@@H]2[C@H](NC(=O)C(C(=O)O)c3ccsc3)C(=O)N2[C@H]1C(=O)O` (stereo not given in full), the Potency entry (in test [1]; in test [2]; in test [3]; in test [5]; in the test with Aromatase (Homo sapiens)) was “inactive” each time.
